# Source: PubChem
# 12-LOX inh: blocks human arachidonate 12S-lipoxygenase; AID 1671190; Potency, µM (top dose mostly 108 µM), for the others: at the highest dose activity change, negative = inhibition, usual class: inhibitors; 1.1% of 580,000 active; purified 12hLO, xylenol orange hydroperoxide absorbance; P18054
# Target sequence (P18054 whole entry, looked up): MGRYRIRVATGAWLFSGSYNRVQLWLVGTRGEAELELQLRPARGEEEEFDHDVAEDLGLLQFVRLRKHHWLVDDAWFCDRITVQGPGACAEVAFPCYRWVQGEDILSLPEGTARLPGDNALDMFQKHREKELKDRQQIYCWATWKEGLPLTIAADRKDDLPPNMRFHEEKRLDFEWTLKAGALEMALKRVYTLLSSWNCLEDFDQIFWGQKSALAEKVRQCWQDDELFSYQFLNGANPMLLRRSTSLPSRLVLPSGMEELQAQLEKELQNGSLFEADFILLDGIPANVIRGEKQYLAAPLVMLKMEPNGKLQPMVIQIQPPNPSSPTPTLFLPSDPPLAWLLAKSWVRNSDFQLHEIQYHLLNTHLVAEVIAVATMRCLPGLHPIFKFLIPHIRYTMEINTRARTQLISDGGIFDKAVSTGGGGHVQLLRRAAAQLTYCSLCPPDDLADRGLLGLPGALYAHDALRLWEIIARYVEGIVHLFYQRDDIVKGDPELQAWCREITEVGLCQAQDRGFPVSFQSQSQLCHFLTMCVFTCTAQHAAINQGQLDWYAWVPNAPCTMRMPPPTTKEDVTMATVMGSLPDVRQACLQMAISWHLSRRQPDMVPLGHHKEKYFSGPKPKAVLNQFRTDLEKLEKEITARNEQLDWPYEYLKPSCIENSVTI
#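 Purified human 12hLO (150 nM final) in 25 mM Hepes, 0.01% Triton X-100, pH 7.0 was preincubated 15 min at room temperature with compound. Then 40 uM arachidonic acid was added, 30 min. Hydroperoxide was read by Fe-XO absorbance ratio 573/405 nm.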
# TDP1 cell CPT: DT40-hTDP1 cell growth loss with CPT; chicken DT40 Tdp1-/-;hTDP1 cells + 20 nM CPT, ATP luminescence, 48 h; Potency, µM (series often up to 46.2 µM), for inactives: at the highest dose activity change, negative = growth inhibition, actives largely listed as inhibitors; 12% of 420,000 active; AID 686979; further: nearly all actives have a fitted effect of over 55% in size
#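 Chicken DT40 Tdp1-/- cells complemented with human TDP1, 400 cells/well, exposed to compounds plus 20 nM camptothecin for at least 48 h at 37 C; viability read as ATP content by CellTiter-Glo luminescence.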
# ELG1 DNA repair: ELG1-dependent DNA repair inhibition. AID 504467. HEK293T ELG1-luciferase reporter, luminescence, 16 h; DNA damage induced by 5-fluorouridine. 2.3% of 330,000 active. Potency, µM (titrated, usually from 46.1 µM), inactives show at the highest dose activity change, negative = inhibition, hits mostly inhibitors; further: nearly all actives have a fitted effect of over 55% in size
#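 Quantitative HTS, concentration-response format. 2,000 cells/well co-treated with 5-fluorouridine and compound, 16 hr in 5% CO2 at 37 °C; ONE-Glo luminescence read after 30 min.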
# RORgamma inh: blocks mouse ROR gamma transcriptional activity; Potency, µM (highest dose often 53.6 µM), for inactives: top-dose activity change, negative = inhibition, actives largely listed as inhibitors; AID 2551; 5.4% of 310,000 active; P51450; Drosophila S2 Gal4-RORgamma UAS-luciferase reporter, 20 h; further: nearly all actives have a fitted effect of over 60% in size
#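 ROR gamma transcriptional activity was tracked as Gal4-UAS luciferase output in stably transfected Drosophila Schneider cells, with compound added 1 hr before 700 uM copper sulfate induction and a 20 hr ambient-temperature incubation.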
# DT40 TDP1 no CPT: qHTS for Inhibitors of human tyrosyl-DNA phosphodiesterase 1 (TDP1): qHTS in cells in absence of CPT; Potency, µM (titrated, usually from 46.2 µM), for inactives: at the top dose activity change, negative = growth inhibition, hits mostly inhibitors; 15% of 420,000 active; DT40 Tdp1-/- hTDP1 cells, no CPT, ATP luminescence, 48 h; AID 686978, 2013; further: nearly all actives have a fitted effect of over 55% in size
#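 Chicken DT40 Tdp1-/- cells stably complemented with human TDP1 were seeded at 400 cells/well with DMSO in place of 20 nM camptothecin. After compound pinning, cells grew at least 48 hr at 37 °C; viability read by CellTiter-Glo luminescence.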
# Gal4-VP16 FLuc: inhibits Gal4-VP16 luciferase reporter, ROR gamma counter-screen; Drosophila S2 Gal4-VP16 UAS-luciferase, luminescence, 20 h; 3.5% of 310,000 active; AID 2546; Potency, µM (doses to about 53.6 µM), without a hit: at the top dose activity, negative = inhibition, most hits filed as inhibitors;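 further: Gal4-VP16 expression switched on by copper sulfate through the metallothionein promoter; nearly all actives have a fitted effect of over 50% in size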
# Starred values were filed as active, the others as inactive; i = inactive; ? = inconclusive; · = not tested or not shown; [ ] = dose if it differs, or a comment. An excerpt weighted towards active compounds, which were near 15% of everything screened. The call rests on the fitted dose curve; in most records, active means well fitted curve in the direction sought with a large enough effect; inconclusive means small, poorly fitted or top-dose-only effect, or another doubt; inactive means no such curve, though single readings can be large; an effect the other way counts as inactive or inconclusive. On the % scale 0 is the no-effect control and ±100 the full control effect; potency means the concentration at half of the fitted maximal effect.
SMILES,12-LOX inh,TDP1 cell CPT,ELG1 DNA repair,RORgamma inh,DT40 TDP1 no CPT,Gal4-VP16 FLuc
CCN1CCN(C(=O)c2cc(-c3ccco3)nc3ccccc23)CC1,?,-6.4%,?,·,-4.4%,·
CCOC(=O)Cc1csc(SCC(=O)Nc2cccc(Cl)c2)n1,14.0%,?,?,13.4%,14.6µM*,5.9%
Cc1ccc(NC(=O)CC2SC3=NCCN3C2=O)cc1 (centres undefined),-16.9%,?,19.0%,?,?,11.2µM*
COc1ccc2cc(CNCCOCCOCCNCc3ccc4cc(OC)ccc4c3)ccc2c1,?,2.59µM*,·,·,2.59µM*,·
Cc1ccc(N(CC(=O)NCCSc2ccccc2)S(=O)(=O)c2ccc(F)cc2)cc1,-35.1%,?,·,·,9.2µM*,·
CC1(C)Cc2nc3sc4c(OCc5ccccc5)ncnc4c3cc2CO1,-21.2%,?,-0.9%,2.8%,18.4µM*,3.0%
Cc1nn(-c2ccccc2)c(C)c1CN1CCCCC12Cc1ccccc1CNC2=O (centres undefined),7.5%[6.33 µM],·,·,·,·,·
COc1ccc(N(C(C)C(=O)N(Cc2ccccc2)Cc2ccccc2)S(C)(=O)=O)cc1 (centres undefined),4.2%,·,·,·,·,·
CN(Cc1ccc(F)cc1)Cc1nc(-c2ccccc2)no1,-2.5%,14.7%,21.7%,-0.5%,-6.2%,-1.9%
O=C(COC(=O)CCNS(=O)(=O)c1ccccc1)Nc1ccc(F)c(Cl)c1,-19.1%,·,·,·,·,·
S=C(NCCNCc1ccccc1)NC1CCCCC1,·,·,0.0%,3.98µM*,·,?
CCOC(=O)c1oc2ccccc2c1NC(=O)CCl,0.0%,10.3µM*,?,2.1%,7.31µM*,6.3%
O=C(CCN1CCN(c2ccccc2)CC1)NNC(=S)Nc1ccccc1Cl,10.6%,7.0%,-13.2%,8.91µM*,6.3%,-19.8%
Cc1[nH]cnc1C(=O)N1CCC2(CC1)NC(=O)CC2C(=O)O (centres undefined),6.6%,·,·,·,·,·
COc1ccc(NC(=O)CN(C)S(=O)(=O)c2ccc3c(c2)CCCN3C(C)=O)cc1Cl,-9.0%,?,·,·,20.6µM*,·
COc1ccc(NC(=S)Nc2ncccc2C)c(OC)c1,?,-24.6%,?,3.16µM*,?,10µM*
Cc1cc(C(=O)Nc2ccc(S(=O)(=O)N3CCCCCC3)cc2)no1,-14.3%,·,·,·,·,·
O=S(=O)(c1ccccc1)c1ncc(C(F)(F)F)cc1O,0.8%,6.6%,-7.3%,?,8.3%,0.5%
Cc1cc(C)c(OCC(=O)Nc2cccc(NC(=O)c3ccco3)c2)c(Br)c1,-0.6%,23.1µM*,?,36.7%,13µM*,2.9%
CCC(C)n1c(SCc2c(F)cccc2Cl)nc2ccsc2c1=O (centres undefined),-5.2%,4.11µM*,·,·,5.8µM*,·
Cc1ccc(-c2csc3nc4cc(C(N)=O)ccc4c(=O)n23)cc1,17.8µM*,-19.6%,15.3%,0.6%,-22.9%,-10.7%
Cc1c(Cl)cccc1NC(=S)Nc1ccc2[nH]c(=O)[nH]c2c1,?,-0.2%,-4.8%,0.0%,-1.3%,-16.9%
C/C=C/c1ccc(OCC(=O)Nc2ccc(OC)c(OC)c2)c(OC)c1,0.0%,16.4µM*,16.4µM*,27.1%,23.1µM*,-1.2%
O=C(c1ccc([N+](=O)[O-])cc1)N1CCSC1c1ccc(Br)cc1 (centres undefined),?,?,-2.5%,36.3%,18.4µM*,6.3%
CCn1c(COc2cc(C)c(Cl)c(C)c2)n[nH]c1=S,-74.7%,·,·,·,·,·
SMILES,12-LOX inh,TDP1 cell CPT,ELG1 DNA repair,RORgamma inh,DT40 TDP1 no CPT,Gal4-VP16 FLuc
O=S1(=O)CC=C(CSC(=S)NC2CCS(=O)(=O)C2)C1 (centres undefined),10.5%,10.3µM*,-0.7%,-25.9%,?,-17.7%
O=C(Cn1nnc(-c2ccccc2)n1)N1CCC(c2nc3ccccc3s2)CC1,39.8µM*,·,·,·,·,·
CN(C)CCCN(C(=O)c1cc(-c2cccs2)nc2ccccc12)c1nc2c(F)cccc2s1,-19.0%,?,-18.4%,?,-11.1%,-22.5%
COCC(=O)NC1CCC12CCN(C(=O)C1CC1)CC2 (centres undefined),13.5%,·,·,·,·,·
Cc1nc(SCC(=O)Nc2ccc3c(c2)OCO3)c(C#N)c2c1CCCC2,i,20.6µM*,2.9%,-0.2%,18.4µM*,-2.6%
CN(C)S(=O)(=O)c1cccc(-c2csc(=Nc3ccccc3)n2CCCN2CCOCC2)c1,-10.6%,?,?,12.9%,?,10.3%
COc1ccccc1C(=O)N1CCCC2(CNc3ccccc3[S+](=O)([O-])N2)C1 (centres undefined),1.5%,·,·,·,·,·
CC1CCN(C(=O)Cn2nnc(-c3ccc(C(C)C)cc3)n2)CC1,4.3%,16.4µM*,-2.8%,?,?,?
O=C(CC1C=CCC1)N(Cc1cccs1)C1CC1 (centres undefined),37.3%,·,·,·,·,·
CC1CC(=Cc2ccc([N+](=O)[O-])cc2)C(=O)O1 (centres undefined),4.6%,0.8%,·,·,-19.4%,·
CNC(=O)Nc1ccc(C2(C(=O)NCc3ccco3)CCC2)cc1,33.2%,·,·,·,·,·
Cc1nc(-c2ccc(NC(=O)C3CCCCC3)cc2)cs1,-1.8%,-22.4%,?,?,20.6µM*,?
CCCCCCCCCn1c2c(c(=N)c3c1CCC3)CCC2,·,0.058µM*,?,61.7%,0.0184µM*,?
Cc1cccc(C(=O)OC(C)C(=O)Nc2ccc(S(=O)(=O)N3CCCC3)cc2)c1O (centres undefined),-13.5%,?,?,·,?,·
CCOc1ccc(/C=C/C(=O)Nc2sc3c(c2C(=O)OC)CCCC3)cc1,-15.9%,·,·,·,·,·
CC1CCN(C(c2nnnn2CCc2ccccc2)C(C)C)CC1 (centres undefined),-16.4%,?,1.9%,6.8%,18.4µM*,-4.1%
Cn1ccnc1CN1C(=O)CO[C@H]2CN(C(=O)c3cnccn3)C[C@H]21,64.4%[176 µM],·,·,·,·,·
CCCN(CC(=O)c1cc(C)n(C)c1C)S(=O)(=O)c1cccc(C(F)(F)F)c1,0.0%,23.1µM*,-16.1%,5.2%,?,?
O=C(Nc1ccccc1)c1ccc(S(=O)(=O)N2CCCC2)cc1,26.1%,-22.1%,-0.8%,13.1%,-28.4%,2.1%
Cc1ccc([S+](=O)([O-])N2CCn3c(nn(-c4ccc(C(F)(F)F)cc4)c3=O)C2)cc1,41.3%,·,·,·,·,·
Cc1cc(OCC(=O)c2ccc3c(c2)N(CC(=O)NCC2CCCO2)C(=O)CO3)ccc1C(C)C (centres undefined),-2.9%,·,·,·,·,·
Cc1ccc(C)c(NC(=O)C(=O)NCC(c2cccnc2)N2CCN(c3ccc(F)cc3)CC2)c1 (centres undefined),-24.9%,4.61µM*,·,·,4.61µM*,·
CCCC(=O)O,·,7.2%,·,-0.5%,-12.5%,-0.8%
Cc1cnc(C)c(-c2ccc3c(c2)CC(CNC(=O)Cc2c(C)[nH]c4ccccc24)O3)n1 (centres undefined),14.7%,0.517µM*,·,·,0.92µM*,·
